Drawing on the antibiotic and cytotoxicity screens of Wong et al. (2023), this text covers cytotoxicity call for 59 compounds.

Molecules are shown by their SMILES. Among all 39,000 compounds or so, about 3,300 (8.5%) were called active. The list comes from a sample in which actives are over-represented; it also holds similar structures and randomly drawn compounds.

This assay relates to HepG2. The assay is described as follows: cytotoxicity call (relative viability < 0.9). The conditions noted are these: 10 µM.
Regarding `COc1ccc(S(=O)(=O)N(C)C[C@@H]2OCCCC[C@@H](C)Oc3ccc(NC(=O)C4CCCCC4)cc3C(=O)N([C@@H](C)CO)C[C@@H]2C)cc1`, the cytotoxicity call was “inactive”. With `Cc1ccc2nc(/N=C/c3ccc(Cl)cc3Cl)sc2c1`, the cytotoxicity call is “inactive”.

In the case of `Cc1noc(C)c1S(=O)(=O)Nc1ccc2c(c1)CC(=O)N([C@@H](C)CO)C[C@H](C)[C@@H](CN(C)Cc1ccc(Oc3ccccc3)cc1)O2`, the cytotoxicity call is “inactive”. With `C[C@@H]1CN([C@H](C)CO)C(=O)c2cc(NC(=O)Nc3ccccc3)ccc2O[C@@H](C)CCCCO[C@H]1CN(C)Cc1ccccc1` the entry was “active”; with `C[C@@H]1CN([C@@H](C)CO)C(=O)c2cc(-c3cncnc3)cnc2O[C@@H]1CN(C)C(=O)CN1CCOCC1`, “inactive”. With `Cc1ccc(S(=O)(=O)N(C)C[C@@H]2OCCCC[C@H](C)Oc3ccc(NC(=O)NC4CCCCC4)cc3C(=O)N([C@H](C)CO)C[C@@H]2C)cc1` the entry was “inactive”; with `C[C@H](CO)N1C[C@H](C)[C@@H](CN(C)C(=O)Nc2ccccc2C(F)(F)F)OCc2ccccc2-c2c(n(C)c3ccccc23)C1=O`, “active”.

Turning to `CN1C(=O)c2cc(NC(=O)c3cscn3)ccc2OC[C@H]2O[C@H](CC(=O)N3CCOCC3)CC[C@@H]21`, the cytotoxicity call was “inactive”. To `COc1c(O[C@@H]2O[C@H](CO)[C@@H](O)[C@H](O)[C@H]2O)cc2oc(-c3ccc(O)c(O)c3)c(O)c(=O)c2c1O` belongs “inactive”; to `C[C@H]1CN([C@@H](C)CO)C(=O)c2cc(NS(=O)(=O)c3cccs3)ccc2O[C@H]1CN(C)S(C)(=O)=O`, “inactive”; to `COc1ccccc1NC(=O)N(C)C[C@H]1Oc2cc(Br)ccc2S(=O)(=O)N([C@@H](C)CO)C[C@H]1C`, “inactive”. With `C=CCC[C@@H](Cc1ccc(F)cc1)C(=O)OC[C@@H](NC(=O)[C@H](CC=C)CC(=O)N(CCO)Cc1ccccc1)c1ccccc1` the entry was “inactive”. Turning to `COC(=O)[C@@H](N)c1cccc(Cl)c1`, the cytotoxicity call is “inactive”. To `COc1ccc(CN(C)C[C@@H]2OCCCC[C@@H](C)Oc3ccc(NC(=O)Nc4cccc5ccccc45)cc3C(=O)N([C@H](C)CO)C[C@@H]2C)cc1` belongs “inactive”. Turning to `C[C@@H]1CN([C@@H](C)CO)C(=O)c2c(c3ccccc3n2C)-c2ccccc2CO[C@@H]1CN(C)S(=O)(=O)c1ccc(Cl)cc1`, the cytotoxicity call was “inactive”. With `CCN(CC)C(=S)SSC(=S)N(CC)CC` the entry was “active”. With `O=C1CN(S(=O)(=O)Cc2ccccc2)C[C@@H]2[C@@H](c3ccc(C#Cc4cccc(F)c4)cc3)[C@@H](CO)N12` the entry was “active”; with `CCCCOC(=O)c1ccc(O)cc1`, “inactive”.

Turning to `N#C/C(=N\O)C(=O)c1ccco1`, the cytotoxicity call is “inactive”. With `CC(C)NCC(O)COc1cccc2[nH]ccc12` (configuration not stated) the entry was “inactive”. With `Cc1noc(C)c1NC(=O)Nc1cccc2c1O[C@@H](CN(C)S(=O)(=O)c1cn(C)cn1)[C@@H](C)CN([C@@H](C)CO)C2=O` the entry was “inactive”. To `C[C@@H]1CCCCO[C@@H](CN(C)Cc2ccc3c(c2)OCO3)[C@H](C)CN([C@@H](C)CO)C(=O)c2cc(NC(=O)Nc3cccc4ccccc34)ccc2O1` belongs “inactive”; to `C[C@@H]1CN([C@H](C)CO)C(=O)c2cc(NS(=O)(=O)c3ccccc3)ccc2O[C@@H](C)CCCCO[C@H]1CN(C)S(=O)(=O)c1ccc(Cl)cc1`, “active”; to `C[C@H]1CN([C@@H](C)CO)C(=O)c2cccc(NC(=O)CCCCCC(=O)Nc3ccccc3N)c2O[C@@H]1CN(C)C(=O)Nc1ccc(C(F)(F)F)cc1`, “inactive”.

As for `C=CC[C@H](CC(=O)N(CCO)Cc1ccccc1)C(=O)N[C@H](COC(=O)[C@H](CC=C)CC(=O)OC(C)(C)C)Cc1c[nH]c2ccccc12`, the cytotoxicity call was “inactive”. Take `COc1ccc(NC(=O)N(C)C[C@H]2Oc3ncc(C#CC(C)C)cc3C(=O)N([C@H](C)CO)C[C@H]2C)cc1`: the cytotoxicity call is “inactive”. To `C[C@@H]1CN([C@@H](C)CO)S(=O)(=O)c2ccc(C#Cc3ccncc3)cc2O[C@H]1CN(C)C(=O)Nc1ccc2c(c1)OCO2` belongs “active”; to `C[C@H](CO)N1C[C@H](C)[C@H](CN(C)Cc2ccc3c(c2)OCO3)OCCCC[C@H](C)Oc2ccc(NC(=O)Nc3ccccc3)cc2C1=O`, “active”; to `CCS(=O)(=O)N1C[C@]2(CCN(CC2)C(=O)c2cccnc2)c2c(n(c3cc(ccc23)OC)C)[C@@H]1CO`, “inactive”.

In the case of `C[C@H](CO)N1C[C@H](C)[C@@H](CN(C)Cc2ccc(F)cc2)Oc2cc(C#CCN(C)C)ccc2S1(=O)=O`, the cytotoxicity call was “inactive”. In the case of `F[C@H]1CCNC1`, the cytotoxicity call is “inactive”. Turning to `C[C@H]1CN([C@@H](C)CO)C(=O)c2cccc(NC(=O)c3nc4ccccc4s3)c2O[C@@H]1CN(C)C(=O)Nc1ccc(C(F)(F)F)cc1`, the cytotoxicity call was “inactive”.

As for `Cc1ccc(S(=O)(=O)Nc2cccc3c2O[C@@H](CN(C)S(=O)(=O)c2ccc(F)cc2)[C@H](C)CN([C@@H](C)CO)C3=O)cc1`, the cytotoxicity call is “inactive”. As for `C[C@H]1CN([C@@H](C)CO)S(=O)(=O)c2ccc(C#CC3(O)CCCC3)cc2O[C@H]1CN(C)C(=O)Nc1ccc(F)cc1`, the cytotoxicity call is “inactive”. To `C[C@@H]1CN([C@@H](C)CO)C(=O)c2cc(NC(=O)Nc3cccc4ccccc34)ccc2O[C@@H](C)CCCCO[C@@H]1CN(C)Cc1ccncc1` belongs “inactive”; to `C[C@H](CO)N1C[C@H](C)[C@H](CN(C)C(=O)Nc2ccc(C(F)(F)F)cc2)Oc2ccc(NC(=O)Nc3ccccc3)cc2CC1=O`, “inactive”; to `Cc1noc(C)c1S(=O)(=O)N(C)C[C@H]1OCCCC[C@@H](C)Oc2ccc(NS(C)(=O)=O)cc2C(=O)N([C@H](C)CO)C[C@@H]1C`, “inactive”. As to `CN(C)CCc1cc(Br)c(OCCCNC(=O)/C=C/c2cc(Br)c(OCCN3CCCC3)c(Br)c2)c(Br)c1`, the cytotoxicity call was “active”. For `Cc1ccc(-c2cnc3c(c2)C(=O)N([C@@H](C)CO)C[C@H](C)[C@H](CN(C)C(=O)Cc2ccncc2)O3)cc1`, the cytotoxicity call is “inactive”. Regarding `COc1ccc(NC(=O)N(C)C[C@@H]2OCCCC[C@H](C)Oc3ccc(NS(=O)(=O)c4cccs4)cc3C(=O)N([C@@H](C)CO)C[C@@H]2C)cc1`, the cytotoxicity call was “inactive”. Turning to `CC(C)NC(=O)Nc1ccc2c(c1)CC(=O)N([C@@H](C)CO)C[C@H](C)[C@H](CN(C)S(=O)(=O)c1ccc(F)cc1)O2`, the cytotoxicity call was “inactive”. Take `C[C@H](O)C#Cc1ccc2c(c1)O[C@@H](CN(C)C(=O)c1ccncc1)[C@@H](C)CN([C@H](C)CO)S2(=O)=O`: the cytotoxicity call was “inactive”. To `C[C@H]1CN([C@@H](C)CO)C(=O)c2cc(NS(C)(=O)=O)ccc2O[C@@H]1CN(C)S(=O)(=O)c1ccccc1` belongs “inactive”. On to `O=C(C[C@@H]1CC[C@H]2[C@@H](COC[C@@H](O)CN2S(=O)(=O)c2ccc(Cl)cc2)O1)N[C@H]1CCN(Cc2ccccc2)C1`, for which the cytotoxicity call was “inactive”. With `C[C@@H]1CN([C@H](C)CO)C(=O)c2cccc(NS(=O)(=O)c3ccc(F)cc3)c2O[C@@H]1CN(C)Cc1ccc(-c2ccccc2)cc1` the entry was “inactive”; with `COc1ccc([C@H]([C@@H](O)Cc2ccccc2)N(CC#C[C@@H](O)c2ccccc2)[C@@H](Cc2ccccc2)C(OC)OC)cc1`, “inactive”. As to `C[C@@H]1CN([C@@H](C)CO)C(=O)Cc2cc(NC(=O)Nc3cccc4ccccc34)ccc2O[C@@H]1CN(C)Cc1ccc(C(F)(F)F)cc1`, the cytotoxicity call is “active”.

Regarding `C[C@@H]1CCCCO[C@H](CN(C)C(=O)C2CCCCC2)[C@@H](C)CN([C@H](C)CO)C(=O)c2cc(NS(=O)(=O)c3ccc(Cl)cc3)ccc2O1`, the cytotoxicity call was “inactive”. To `O=C(O)[C@H]1C2C(=O)N3CCCO[C@@H]3[C@]23C=C[C@H]1O3` (some centres not stated) belongs “inactive”. With `COCC(=O)N(C)C[C@H]1Oc2cc(C#CCC3CCCC3)ccc2S(=O)(=O)N([C@@H](C)CO)C[C@H]1C` the entry was “inactive”. With `CC(C)C#Cc1ccc2c(c1)O[C@@H](CN(C)C(=O)Cc1ccccn1)[C@@H](C)CN([C@@H](C)CO)S2(=O)=O` the entry was “inactive”; with `C[C@@H]1CN([C@H](C)CO)C(=O)c2cccc(NC(=O)Nc3ccc(F)cc3)c2O[C@@H]1CN(C)Cc1ccc(C(=O)Nc2ccccc2N)cc1`, “inactive”; with `Cc1ccc(S(=O)(=O)Nc2ccc3c(c2)C(=O)N([C@@H](C)CO)C[C@H](C)[C@@H](CN(C)C(=O)C2CCCCC2)OCCCC[C@H](C)O3)cc1`, “inactive”. Turning to `C[C@@H]1CN([C@H](C)CO)S(=O)(=O)c2ccc(C#Cc3ccccc3)cc2O[C@@H]1CN(C)C(=O)CN(C)C`, the cytotoxicity call is “active”. To `C[C@H]1CN([C@@H](C)CO)C(=O)c2cccc(NC(=O)Nc3ccc(C(F)(F)F)cc3)c2O[C@@H]1CN(C)C(=O)Nc1ccc(C(F)(F)F)cc1` belongs “active”; to `CCOC(=O)[C@@](C)(N)Cc1ccc(O)c(O)c1`, “inactive”. With `COc1ccc(S(=O)(=O)Nc2ccc3c(c2)C(=O)N([C@H](C)CO)C[C@@H](C)[C@H](CN(C)S(=O)(=O)c2ccc(Cl)cc2)OCCCC[C@H](C)O3)cc1` the entry was “inactive”. To `CC(C)(C)OC(=O)C[C@@H]1CC=CC[C@@H](CC(=O)N[C@H](CO)Cc2ccccc2)C(=O)N[C@@H](C(C)(C)C)COC1=O` belongs “inactive”; to `C[C@@H]1CCCCO[C@@H](CN(C)C(=O)c2ccccc2)[C@H](C)CN([C@@H](C)CO)C(=O)c2cc(NC(=O)Nc3ccc(F)cc3)ccc2O1`, “inactive”.
